Among the data in PubChem BioAssay (Tox21) are Potency values, retold here.

A number with no mark means an inactive call. Results filed as inconclusive are left out. The source made the active and inactive calls. Unless noted, calls follow the shape of the full dose curve.

The nature of experiment [1]: Nuclear factor erythroid 2-related factor 2/antioxidant responsive element (Nrf2/ARE) small molecule agonists: qHTS cell viability counter screen in human keratinocytes (AID 1919968; active = well fitted curve in the direction sought with a large enough effect in the repeat runs; an effect the other way counts as inactive or inconclusive; also: nearly all actives have a fitted effect of over 55% in size). In a few lines:
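In human HaCaT keratinocytes stably expressing an ARE-driven luciferase, compound exposure lasted 23 h at 37 C under 5% CO2. Viable cells are quantified with a protease-based fluorogenic reagent (CellTiter-Fluor) read 1 h after addition.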
In general terms: In qHTS, concentration-response curves come from the screen itself.

The target in experiment [2] is Gonadotropin-releasing hormone receptor (Homo sapiens) (UniProt P30968). Briefly: Human gonadotropin-releasing hormone receptor (GnRHR) small molecule agonists, calcium flux assay in GnRHR-HEK293 cells (AID 1920063). Also: nearly all actives have a fitted effect of over 35% in size. A digest of the protocol: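 Intracellular calcium rise is the read-out: engineered human GnRHR HEK293 cells, dye-loaded, are exposed to DMSO-dissolved compounds and fluorescence at Ex/Em 480/540 is tracked for 3 min.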
Sequence of Gonadotropin-releasing hormone receptor (Homo sapiens) (P30968 whole entry, looked up): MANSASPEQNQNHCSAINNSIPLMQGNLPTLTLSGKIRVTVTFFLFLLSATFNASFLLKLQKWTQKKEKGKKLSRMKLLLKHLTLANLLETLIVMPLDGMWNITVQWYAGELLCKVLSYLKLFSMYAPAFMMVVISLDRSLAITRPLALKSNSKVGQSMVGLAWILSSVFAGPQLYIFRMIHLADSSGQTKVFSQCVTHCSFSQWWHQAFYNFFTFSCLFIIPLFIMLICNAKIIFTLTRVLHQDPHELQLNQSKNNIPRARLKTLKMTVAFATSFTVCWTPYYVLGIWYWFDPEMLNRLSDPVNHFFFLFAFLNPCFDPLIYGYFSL
On the technique in general: Calcium flux is commonly read through the fluorescence of an indicator in the cells.

Experiment [3] concerns the target KiSS-1 receptor (Homo sapiens) (UniProt Q969F8). The experiment in a line: Human kisspeptin (KISS1R) small molecule agonists, calcium flux assay in KISS1R-HEK293 cells (AID 1920064; active = well fitted curve in the direction sought with a large enough effect in the repeat runs; an effect the other way counts as inactive or inconclusive). A digest of the protocol: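 Concentration-response testing used 15 concentrations in triplicate on human KISS1R-expressing HEK293 cells. Calcium-dependent fluorescence (Ex/Em 480/540) was followed kinetically for 3 min after compound transfer.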

The nature of experiment [4]: G protein-coupled receptor (GPCR) small molecule agonists, calcium flux assay: HEK293 wild type cell line counter screen (AID 1920065). In a few lines:
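Fluorescence intensity signals activation. After overnight (18 h) culture and a 1 h calcium dye load at 37 C, compounds are added by pin tool and the plate read at 480/540 nm for 3 min in 1 s steps.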

The nature of experiment [5]: p53 small molecule agonists, cell-based qHTS assay with human liver microsomes (AID 1963577). A digest of the protocol: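 Fluorescence of the beta-lactamase reporter in p53RE-bla cells, detected with LiveBLAzer substrate (2 h, room temperature, dark), served as the read-out after 16 h compound exposure at 37 C with human liver microsomes and NADPH, each 0.5 mg/mL final.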

Experiment [6] is described as follows: p53 small molecule agonists, cell-based qHTS assay with rat liver microsomes (AID 1963578). In a few lines:
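Cells carrying a p53 response element–beta-lactamase reporter were plated and rested 5 h, then dosed with compound in DMSO plus rat liver microsomes and NADPH, each at 0.5 mg/mL final. After 16 h at 37 C, LiveBLAzer substrate was added for 2 h.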

The nature of experiment [7]: p53 small molecule agonists, cell-based qHTS assay with rat liver microsomes: qHTS cell viability counter screen (AID 1963580). Also: nearly all actives have a fitted effect of over 45% in size. In a few lines:
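Rat liver microsome (0.5 mg/mL final) and NADPH (0.5 mg/mL final) co-incubation with compounds for 16 h at 37 C on HCT-116 p53RE-bla cells; cytotoxicity taken from intracellular ATP luminescence.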

A short description of experiment [8]: p53 small molecule agonists, cell-based qHTS assay (AID 1963582; active = well fitted activation curve with a large enough effect in the signal ratio in the repeat runs, not every such curve was filed as active; the % refers to the signal ratio). In a few lines: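 After plating, p53RE-bla cells sat 5 h in the incubator; compounds or DMSO vehicle were pinned in; a 16 h incubation at 37 C followed; FRET substrate was added and, 2 h later at RT, fluorescence was measured.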
Experiment [9] has as its target 5-hydroxytryptamine receptor 2A (Homo sapiens) (UniProt P28223). Briefly: 5-hydroxytryptamine receptor 2A (HTR2A) small molecule antagonists, cell-based qHTS assay (AID 1963586). Also: nearly all actives have a fitted effect of over 45% in size. In a few lines: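 CHO cells stably expressing human HTR2A were plated for 18 h at 37 C, then loaded with calcium dye for 1 h. Compounds were preincubated 5 min at room temperature before DOI (4 nM solution) was added. Kinetic fluorescence was read for 3 min.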

Experiment [10] has the same target. Briefly: 5-hydroxytryptamine receptor 2A (HTR2A) small molecule agonists, cell-based qHTS assay (AID 1963587). Also: nearly all actives have a fitted effect of over 30% in size. A digest of the protocol:
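Kinetic calcium-flux fluorescence (2 min, 1 sec intervals) after compound addition in agonist mode. HTR2A-CHO cells were cultured 18 h, then dye-loaded 1 h at 37 C.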

Experiment [11] has as its target Muscarinic acetylcholine receptor M1 (Homo sapiens) (UniProt P11229). Briefly: Cholinergic receptor muscarinic 1 (CHRM1) small molecule antagonists, cell-based qHTS assay (AID 1963588). Also: nearly all actives have a fitted effect of over 40% in size. In a few lines:
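Compounds were tested at 15 concentrations in three independent runs. Dye-loaded CHRM1-CHO cells were exposed 5 min at room temperature before stimulation by acetylcholine added at 50nM. Intracellular calcium was read kinetically on FDSS for 3 min.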

Experiment [12] shares this target. Briefly: Cholinergic receptor muscarinic 1 (CHRM1) small molecule agonists, cell-based qHTS assay (AID 1963589). Also: nearly all actives have a fitted effect of over 35% in size. In a few lines:
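Fluorescent calcium dye reports M1 activation in stably transfected CHO cells. Compounds, 15 concentrations, added after 1 h dye loading at 37 C; kinetic reading at 1 sec intervals.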

Experiment [13] is described as follows: cAMP Responsive Elements (CRE) small molecule agonists, cell-based qHTS assay (AID 1963590). In a few lines: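 Compound exposure lasted 3 h at 37 C/5% CO2 in CRE-bla HEK 293T cells grown in assay medium with 10% dialyzed FBS and 25 mM HEPES. Reporter signal came from LiveBLAzer B/G FRET substrate, 2 h, room temperature.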
Experiment [14] addresses Beta-2 adrenergic receptor (Homo sapiens) (UniProt P07550). The experiment in a line: Adrenergic beta2 receptor (ADRB2) small molecule antagonists, cell-based qHTS assay (AID 1963592). Also: nearly all actives have a fitted effect of over 50% in size. Also: potency is read from the fitted curve at half-maximal effect. In a few lines:
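Assay format: CHO-ADRB2 cells, 18-20hr seeding at 37C/5% CO2, then compound plus 1nM isoproterenol agonist mix for 0.5hr RT. Homogeneous time-resolved fluorescence cAMP detection after 1hr, expressed as 665/615 nm ratio.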

For experiment [15], the target named is D(2) dopamine receptor (Homo sapiens) (UniProt P14416). The experiment in a line: Dopamine D2 receptor (DRD2) small molecule agonists, cell-based qHTS assay (AID 1963594). Also: nearly all actives have a fitted effect of over 35% in size. A digest of the protocol:
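cAMP accumulation in DRD2-HEK293 cells measured by HTRF after 1 h detection; compounds added 10 min before NKH477 (200nM […]) forskolin-analogue stimulation, 30 min at room temperature, with Ro20-1724 present at 0.1 mM final.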

A short description of experiment [16]: p53 small molecule agonists, cell-based qHTS assay with human liver microsomes: qHTS cell viability counter screen (AID 1963579). Also: nearly all actives have a fitted effect of over 45% in size. In a few lines:
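Cytotoxicity counter screen: p53RE-bla, 4,000 cells/well; 5 h settle, 37 C/5% CO2; cpd + HLM 0.5 mg/mL + NADPH 0.5 mg/mL (final); 16 h, 37 C; CellTiter-Glo, 30 min RT, luminescence.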

Experiment [17] is described as follows: p53 small molecule agonists, cell-based qHTS assay: qHTS cell viability counter screen (AID 1963581). Also: nearly all actives have a fitted effect of over 45% in size. A digest of the protocol: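 Luminescence from CellTiter-Glo, reflecting ATP content, serves as the cytotoxicity measure; it is taken after the 2 h reporter substrate step in HCT-116 p53RE-bla cells dosed for 16 h at 37 C.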
Experiment [18] is described as follows: cAMP Responsive Elements (CRE) small molecule antagonists, cell-based qHTS assay (AID 1963591; active = well fitted inhibition curve with a large enough effect in the signal ratio in the repeat runs, not every such curve was filed as active; the % refers to the signal ratio). In a few lines: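 Stimulation used NKH477 at a final 0.25 uM for 3 h in compound-treated CRE-bla HEK293T cells, seeded 18 h beforehand. Reporter activity was measured with LiveBLAzer B/G FRET substrate after 2 h at room temperature.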
For experiment [19], the target named is D(2) dopamine receptor (Homo sapiens) (UniProt P14416). The experiment in a line: Dopamine D2 receptor (DRD2) small molecule antagonists, cell-based qHTS assay (AID 1963595; active = well fitted inhibition curve with a large enough effect in the signal ratio in the repeat runs, with a control signal flat; the % refers to the signal ratio). A digest of the protocol: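 Stable D2 receptor HEK293 line, 24 h after seeding. Compound preincubated 10 min, then quinpirole (12 nM) with forskolin analogue NKH477 (200 nM), 30 min, room temperature. Detection by time-resolved FRET of cAMP.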
Sequence of D(2) dopamine receptor (Homo sapiens) (P14416 whole entry, looked up): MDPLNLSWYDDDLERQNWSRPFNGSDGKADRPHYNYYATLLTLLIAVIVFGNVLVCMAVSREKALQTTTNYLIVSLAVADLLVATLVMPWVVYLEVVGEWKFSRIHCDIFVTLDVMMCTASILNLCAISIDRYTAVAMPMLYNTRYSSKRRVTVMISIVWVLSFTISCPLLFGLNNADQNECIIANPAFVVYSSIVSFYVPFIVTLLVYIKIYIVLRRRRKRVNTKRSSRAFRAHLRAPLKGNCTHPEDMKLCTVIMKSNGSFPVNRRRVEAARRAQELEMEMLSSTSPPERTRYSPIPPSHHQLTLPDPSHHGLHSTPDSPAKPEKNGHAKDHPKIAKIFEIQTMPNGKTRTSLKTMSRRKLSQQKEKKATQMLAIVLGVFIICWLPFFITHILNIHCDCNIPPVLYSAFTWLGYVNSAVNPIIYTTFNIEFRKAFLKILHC

Experiment [20] concerns the target Beta-2 adrenergic receptor (Homo sapiens) (UniProt P07550). Briefly: Adrenergic beta2 receptor (ADRB2) small molecule agonists, cell-based qHTS assay (AID 1963593).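 Also: CHO cells stably overexpressing human ADRB2.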 A digest of the protocol: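 CHO cells stably over-expressing ADRB2 were plated overnight at 37C, then dosed with compounds plus a stimulation mix containing 100uM IBMX and 25uM Ro-20-1724 for 0.5hr at room temperature. cAMP was measured by HTRF competition, 1hr.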

Sequence of Beta-2 adrenergic receptor (Homo sapiens) (P07550 whole entry, looked up): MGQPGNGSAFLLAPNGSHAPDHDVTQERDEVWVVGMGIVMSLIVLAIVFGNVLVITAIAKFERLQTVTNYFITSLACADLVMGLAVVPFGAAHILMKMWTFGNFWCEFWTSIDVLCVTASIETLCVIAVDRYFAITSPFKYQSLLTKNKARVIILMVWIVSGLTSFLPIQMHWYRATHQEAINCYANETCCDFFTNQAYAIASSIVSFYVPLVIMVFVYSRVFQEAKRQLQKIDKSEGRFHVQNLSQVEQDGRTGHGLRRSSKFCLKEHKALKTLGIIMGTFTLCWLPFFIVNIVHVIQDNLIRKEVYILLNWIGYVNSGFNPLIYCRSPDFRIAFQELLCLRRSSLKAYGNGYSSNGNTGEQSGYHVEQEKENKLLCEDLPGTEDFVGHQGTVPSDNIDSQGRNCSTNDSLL
Sequence of Muscarinic acetylcholine receptor M1 (Homo sapiens) (P11229 whole entry, looked up): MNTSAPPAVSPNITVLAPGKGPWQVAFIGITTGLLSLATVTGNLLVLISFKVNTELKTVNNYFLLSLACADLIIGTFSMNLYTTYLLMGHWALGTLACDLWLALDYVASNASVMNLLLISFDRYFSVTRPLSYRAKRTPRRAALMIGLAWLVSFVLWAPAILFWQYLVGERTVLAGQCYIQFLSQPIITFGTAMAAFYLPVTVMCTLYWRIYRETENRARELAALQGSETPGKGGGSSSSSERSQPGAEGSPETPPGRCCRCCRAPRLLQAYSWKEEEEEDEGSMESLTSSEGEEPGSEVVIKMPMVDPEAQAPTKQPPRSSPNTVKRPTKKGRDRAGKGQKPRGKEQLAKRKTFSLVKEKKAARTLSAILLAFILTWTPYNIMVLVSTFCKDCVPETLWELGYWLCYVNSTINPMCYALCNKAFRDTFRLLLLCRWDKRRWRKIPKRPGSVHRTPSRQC
Sequence of KiSS-1 receptor (Homo sapiens) (Q969F8 whole entry, looked up): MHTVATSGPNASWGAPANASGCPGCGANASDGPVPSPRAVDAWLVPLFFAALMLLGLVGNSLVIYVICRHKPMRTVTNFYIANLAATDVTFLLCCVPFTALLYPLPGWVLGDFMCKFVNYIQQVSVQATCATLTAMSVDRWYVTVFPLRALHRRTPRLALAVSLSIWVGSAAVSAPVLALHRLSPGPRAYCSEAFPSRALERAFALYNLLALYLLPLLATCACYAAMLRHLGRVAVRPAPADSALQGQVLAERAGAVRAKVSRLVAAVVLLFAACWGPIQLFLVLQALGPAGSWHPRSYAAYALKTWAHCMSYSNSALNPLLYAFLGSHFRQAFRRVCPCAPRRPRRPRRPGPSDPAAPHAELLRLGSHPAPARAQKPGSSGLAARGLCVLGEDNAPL
Sequence of 5-hydroxytryptamine receptor 2A (Homo sapiens) (P28223 whole entry, looked up): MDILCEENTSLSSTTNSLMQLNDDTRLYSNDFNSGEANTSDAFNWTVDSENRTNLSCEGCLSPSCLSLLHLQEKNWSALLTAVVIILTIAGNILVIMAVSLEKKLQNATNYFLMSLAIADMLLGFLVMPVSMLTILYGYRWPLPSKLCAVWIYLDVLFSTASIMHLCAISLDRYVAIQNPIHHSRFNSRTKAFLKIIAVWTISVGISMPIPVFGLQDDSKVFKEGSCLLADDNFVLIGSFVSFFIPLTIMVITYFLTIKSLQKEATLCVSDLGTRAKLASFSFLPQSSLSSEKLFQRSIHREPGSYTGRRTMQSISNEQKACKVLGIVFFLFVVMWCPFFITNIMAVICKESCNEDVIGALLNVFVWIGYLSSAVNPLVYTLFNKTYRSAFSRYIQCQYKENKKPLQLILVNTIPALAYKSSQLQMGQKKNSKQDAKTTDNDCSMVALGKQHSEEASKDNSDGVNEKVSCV

With `CCCCCCCC/C=C\CCCCCCCC(=O)OCCOC(=O)CCCCCCC/C=C\CCCCCCCC`, the Potency result in [1], in experiment [2], in experiment [3], in [4], in experiment [5] and in [6] was “inactive” each time. The Potency entry in [7], in experiment [8], in experiment [9], in [10], in experiment [11] and in experiment [12] was “inactive” in each case. The Potency entry in experiment [13], in [14] and in [15] was “inactive” each time.
For `Cc1ccc2ccc(Cl)cc2n1`, the Potency result in [1], in experiment [2], in [3], in experiment [4], in [5] and in experiment [6] was “inactive” in each case. The Potency result in experiment [16], in experiment [17], in [8], in experiment [9], in [10] and in experiment [11] was “inactive” in each case. Also, the Potency entry in [12], in experiment [13], in experiment [18], in [14], in [15] and in experiment [19] was “inactive” in each case.
As to `CC1CN(c2ccccc2)NC1=O` (centres undefined), the Potency entry in [1], in [2], in [3], in experiment [4], in [5] and in experiment [16] was “inactive” throughout. Further, the Potency entry in experiment [7], in experiment [17], in [8], in [9], in experiment [11] and in experiment [18] was “inactive” throughout. Further, the Potency entry in experiment [14], in experiment [20] and in experiment [15] was “inactive” in each case.
As to `CN1C(=O)c2ccccc2C1=O`, the Potency result in experiment [1], in experiment [2], in experiment [3], in experiment [4], in experiment [5] and in [16] was “inactive” throughout. Also, the Potency entry in experiment [17], in experiment [8], in [9], in [10], in [13] and in experiment [18] was “inactive” each time. Further, the Potency entry in experiment [19] is “inactive”. In addition, the Potency in experiment [14] was 54.5 µM (active).
For the compound `Cc1cccc(Nc2ccccc2)c1`, the Potency entry in experiment [1], in experiment [2], in [3], in experiment [4], in [6] and in [16] was “inactive” in each case. The Potency entry in experiment [7], in experiment [17], in [8], in [9], in experiment [10] and in experiment [11] was “inactive” each time. For the same compound, the Potency result in experiment [14], in experiment [20], in experiment [15] and in [19] was “inactive” each time.
On to `CCCCCC`, for which the Potency result in [1], in experiment [2], in experiment [3], in [4], in experiment [6] and in experiment [16] was “inactive” in each case. Further, the Potency entry in experiment [7], in experiment [17], in experiment [8], in experiment [9], in [10] and in experiment [12] was “inactive” in each case. Moreover, the Potency entry in experiment [13], in experiment [18], in [14], in [20], in experiment [15] and in experiment [19] was “inactive” each time.
Regarding `CCOB(OCC)OCC`, the Potency entry in experiment [1], in experiment [2], in [3], in experiment [4], in experiment [6] and in experiment [16] was “inactive” throughout. The Potency result in experiment [7], in experiment [17], in experiment [8], in [9], in experiment [10] and in experiment [11] was “inactive” in each case. The Potency entry in experiment [12], in experiment [13], in experiment [18], in experiment [14], in [20] and in experiment [15] was “inactive” each time.
